Assay results from PubChem BioAssay AID624156 (Broad Institute, 2012).
Screen size: about 46,000 compounds; about 900 (2%) were called active. About 1% were inconclusive and are not listed. This excerpt belongs to a sample that is enriched for actives. A number with no mark means an inactive call. No stated cut-off is given here; in the data, active means ROS induction above about 79% (passing the limit was not always enough); inconclusive means no clear call, values can overlap the other calls.

Experiment: ROS inducers in U2OS cancer cells, primary screen, cell-based, H2DCF-DA fluorescence (AID 624156);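 further: 0% = DMSO vehicle median and 100% = reference compound median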
Details: at 10 µM, hits give high values

Compound	ROS induction (% of piperlongumine)
CNC[C@@H]1Oc2c(NC(=O)Nc3ccccc3)cccc2C(=O)N([C@@H](C)CO)C[C@@H]1C	-4.47%
C[C@H](CO)N1C[C@H](C)[C@H](CN(C)C(=O)Nc2ccc3c(c2)OCO3)Oc2ncc(C#Cc3cccc(F)c3)cc2C1=O	93.9% (active)
CC(C)C1N=C2c3ccccc3N=C(SCC(=O)c3ccc(Br)cc3)N2C1=O (centres undefined)	63.2%
O=c1c2ccccc2nc(SCc2cccc(F)c2)n1C1CC1	17.8%
COC(=O)/C=C1\SC(=NC(=O)c2ccc(F)cc2)NC1=O	1.03%
C[C@H]1CN([C@@H](C)CO)C(=O)c2cc(NC(=O)Nc3ccccc3)ccc2O[C@@H]1CN(C)C(=O)Nc1ccccc1	-12.6%
Cc1ccc2c(Sc3ccc(Cl)cc3)c(C(=O)NC3CCCC3)[nH]c2c1	-12.5%
O=[N+]([O-])c1ccc(NCCNc2nc3ccccc3nc2N2CCOCC2)cc1	61%
COC(=O)c1ccc(NCc2cc(O)ccc2O)cc1	10.2%
CN(C(=O)c1noc2c1CSc1ccccc1-2)c1cccc(C(F)(F)F)c1	-4.5%
c1ccc(Cn2c3ccccc3c3nnc(SCc4ccc5nonc5c4)nc32)cc1	21.9%
O=C(CCc1nc(-c2ccccc2Cl)no1)Nc1ccccc1[N+](=O)[O-]	-1.7%
C[C@H](CO)N1C[C@H](C)[C@H](CN(C)C(=O)Nc2ccc(C(F)(F)F)cc2)Oc2ccc(NS(=O)(=O)c3cn(C)cn3)cc2CC1=O	125% (active)
CCN(Cc1ccccc1)S(=O)(=O)c1cc(Cl)ccc1Cl	29.9%
NC(=O)N1CCc2ccccc21	6.65%
COC(=O)c1c(C)n(CCNc2ccc([N+](=O)[O-])cc2)c2ccc(O)cc12	98.5% (active)
Cc1cccc(Cn2c(SCc3ccc(C(=O)N4CCCCC4)cc3)nc3ccncc32)c1	-1.54%
Cn1c(=O)c2c(nc(SCC(=O)NC(C)(C)C)n2Cc2ccccc2F)n(C)c1=O	0.779%
Cn1c(=O)c2c(nc(SCC(=O)Nc3ccccc3F)n2Cc2ccccc2)n(C)c1=O	11.1%
C[C@@H]1CN([C@@H](C)CO)C(=O)c2cccc(NC(=O)C3CC3)c2O[C@@H]1CN(C)Cc1ccccc1	-2.71%

Compound	ROS induction (% of piperlongumine)
Cc1ccc2nc(C)c3c(c2c1)N(c1ccccc1)CC3	50.9%
COc1ccc(NS(=O)(=O)c2ccc3c4c(cccc24)C(=O)S3)cc1	35.7%
COc1ccc(-c2cc(C(F)(F)F)nc(SCCC(=O)N(C)c3ccccc3)n2)cc1	33.5%
COc1cc2c(cc1NC(=O)CCC1CCCCC1)oc1ccccc12	-18.8%
CC1CCN(S(=O)(=O)c2ccc(Cl)c(C(=O)Nc3ccccc3[N+](=O)[O-])c2)CC1	-11.1%
C[C@@H]1CN([C@H](C)CO)C(=O)c2cccc(NS(=O)(=O)c3ccc(F)cc3)c2O[C@H]1CN(C)Cc1ccc(Oc2ccccc2)cc1	102% (active)
COC(=O)c1ccc(-c2ccco2)n1CC(=O)NC1CCCC1	-2.05%
C[C@@H]1CN([C@H](C)CO)C(=O)c2cc(NC(=O)NC3CCCCC3)ccc2O[C@H]1CN(C)S(C)(=O)=O	-3.72%
COCCOC(=O)N1C(=O)[C@@]2(c3cc(C#CCC(C(=O)OC)C(=O)OC)ccc31)[C@H](c1ccc(OCCO)cc1)N1[C@H](c3ccccc3)[C@H](c3ccccc3)OC(=O)[C@H]1[C@@H]2C(N)=O	166% (active)
Cc1ccc(CNC(=O)c2nc3c(nnn3Cc3ccco3)c(=O)[nH]2)cc1	27.5%
Cc1ccc2c(c1)c(-c1ccccc1)c(-c1ccccc1)n2CC(O)CNCc1ccco1 (centres undefined)	4.62%
CC(=O)Nc1ccc(NC(=O)CN(c2ccccc2Br)S(C)(=O)=O)cc1	-14%
C[C@@H]1CN([C@H](C)CO)C(=O)Cc2cc(NC(=O)Cc3ccccc3)ccc2O[C@H]1CN(C)Cc1ccc(Oc2ccccc2)cc1	58.8%
C[C@@H]1CN([C@H](C)CO)C(=O)c2cc(NC(=O)Nc3ccccc3)ccc2O[C@H]1CN(C)S(=O)(=O)c1ccc(F)cc1	9.94%
O=C(CCCCC(=O)N/N=C/c1ccc[nH]1)NO	-11.8%
COc1ccccc1N(CC(=O)Nc1ccc(C(F)(F)F)cc1)S(C)(=O)=O	4.82%
CC(C)(C)C(=O)CSc1nc2ccccc2c(=O)n1CC1CC1	120% (active)
COc1cccc(CNC(=O)CCn2nc(-c3ccccc3)ccc2=O)c1	-6.11%
CC(C)NC(=O)c1ccc2c(c1)N(Cc1ccccc1)C(=O)CS2	-7.88%
